This is an account of results in PubChem BioAssay AID1159580 (chemical genetic matrix, 2015).

Each structure is given as a SMILES string. Hit rate of the full screen: of about 5,500 compounds, about 2,000 (36%) were called active. Inconclusive results (about 18%) are left out. Some of the results follow. A number with no mark means an inactive call. Rule as the data show it: active = normalized growth mostly below about 0.91 (no sharp cut-off); inconclusive = no clear call, values can overlap the other calls; inactive = mostly above about 0.92.

This test can be described thus: chemical genetic growth profiling, strain panel (AID 1159580).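 Also: tested at 20 µM; growth read once vehicle control cultures reached saturation at 30 °C; 1 = growth at the plate median or of vehicle wells; lower values mean less growth of the strain.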 The following applies: growth OD.
The mark [1] stands for this setting: S. cerevisiae deletion strains, locus YAL013W, strain DEP1, active compounds read low.
Where [2] appears, read: S. cerevisiae deletion strains, locus YBR229C, strain ROT2, active compounds read low.
Setting [3] is: S. cerevisiae deletion strains, locus YCL061C, strain MRC1, active compounds read low.
Setting [4] is: S. cerevisiae deletion strains, locus YDL101C, strain DUN1, active compounds read low.
Setting [5] is: S. cerevisiae deletion strains, locus YDR150W, strain NUM1, active compounds read low.
Where [6] appears, read: S. cerevisiae deletion strains, locus YEL061C, strain CIN8, active compounds read low.
The mark [7] stands for this setting: S. cerevisiae deletion strains, locus YGR078C, strain PAC10, active compounds read low.
Where [8] appears, read: S. cerevisiae deletion strains, locus YHR030C, strain SLT2, active compounds read low.
The mark [9] stands for this setting: S. cerevisiae deletion strains, locus YHR087W, strain rtc3, active compounds read low.
The mark [10] stands for this setting: S. cerevisiae deletion strains, locus YJL187C, strain SWE1, active compounds read low.
Setting [11] is: S. cerevisiae deletion strains, locus YJR043C, strain POL32, active compounds read low.
Setting [12] is: S. cerevisiae deletion strains, locus YJR075W, strain HOC1, active compounds read low.
The mark [13] stands for this setting: S. cerevisiae deletion strains, locus YLR039C, strain RIC1, active compounds read low.
Where [14] appears, read: S. cerevisiae deletion strains, locus YLR058C, strain SHM2 (second series), active compounds read low.
Where [15] appears, read: S. cerevisiae deletion strains, locus YLR085C, strain ARP6, active compounds read low.
Where [16] appears, read: S. cerevisiae deletion strains, locus YLR262C, strain YPT6, active compounds read low.
The mark [17] stands for this setting: S. cerevisiae deletion strains, locus YML094W, strain GIM5, active compounds read low.
Where [18] appears, read: S. cerevisiae deletion strains, locus YMR219W, strain ESC1, active compounds read low.
Setting [19] is: S. cerevisiae deletion strains, locus YMR263W, strain SAP30, active compounds read low.
Setting [20] is: S. cerevisiae deletion strains, locus YMR307W, strain GAS1, active compounds read low.
Setting [21] is: S. cerevisiae deletion strains, locus YNL153C, strain GIM3, active compounds read low.
Setting [22] is: S. cerevisiae deletion strains, locus YNL298W, strain CLA4 (second series), active compounds read low.
[23] abbreviates: S. cerevisiae deletion strains, locus YNL322C, strain KRE1, active compounds read low.
[24] abbreviates: S. cerevisiae deletion strains, locus YNR030W, strain Alg12, active compounds read low.
Setting [25] is: S. cerevisiae deletion strains, locus YPL055C, strain LGE1, active compounds read low.
Setting [26] is: S. cerevisiae deletion strains, locus YPL241C, strain CIN2, active compounds read low.
[27] abbreviates: S. cerevisiae deletion strains, locus YPR135W, strain CTF4, active compounds read low.
Setting [28] is: S. cerevisiae deletion strains, locus YOL006C, strain TOP1, active compounds read low.

As for `CC(C)(C)c1ccc(NC(=O)Cc2cc(F)cc(F)c2)cc1`, the normalized growth was 0.993 under setting [1]; 0.995 under setting [2]; 0.97 under setting [3]; 1.02 under setting [4]; 0.902 under setting [5]; 0.997 under setting [6]. The normalized growth reads like this: under setting [7], 0.979; under setting [8], 0.988; under setting [9], 0.984; under setting [10], 0.985; under setting [11], 1; under setting [12], 0.933. Further, the normalized growth by setting is: under setting [13], 0.939; under setting [14], 0.986; under setting [15], 1.26 [resistant] (active); under setting [16], 0.941; under setting [17], 0.994; under setting [18], 0.988. The normalized growth by setting is: under setting [19], 1; under setting [20], 1.05; under setting [21], 0.989; under setting [22], 0.97; under setting [23], 0.985; under setting [24], 0.985. The normalized growth is 0.885 under setting [25], 0.949 under setting [26] and 1 under setting [27].
In the case of `CC(C)(C)C(=O)Nc1ccc(F)cc1`, the normalized growth was 1 under setting [1]; 1 under setting [2]; 0.991 under setting [3]; 0.994 under setting [4]; 1.02 (S. cerevisiae deletion strains, locus YDL134C, strain PPH21, active compounds read low); 0.985 under setting [5]. Besides, the normalized growth reads like this: under setting [6], 1.01; under setting [7], 0.999; under setting [8], 1.02; under setting [9], 1; under setting [10], 1.01; under setting [11], 1.01. For the same molecule, the normalized growth was 0.962 under setting [12]; 1.07 under setting [13]; 1.01 under setting [14]; 1.05 under setting [15]; 1.01 under setting [16]; 1 under setting [17]. Besides, the normalized growth is, setting by setting: under setting [18], 1; under setting [19], 1; under setting [21], 0.995; under setting [22], 1.04; under setting [23], 0.994; under setting [24], 1.02. The normalized growth under setting [28] is 1.01, the normalized growth under setting [25] is 0.946, the normalized growth under setting [26] was 1.01 and the normalized growth under setting [27] was 0.956.
Turning to `O=C1NCN(c2ccccc2)C12CCN(CC1COc3ccccc3O1)CC2` (stereo unspecified), the normalized growth (S. cerevisiae deletion strains, locus YAL040C, strain CLN3, active compounds read low) was 1; the normalized growth (S. cerevisiae deletion strains, locus YCL061C, strain MRC1 (second series), active compounds read low) is 1.01; the normalized growth (S. cerevisiae deletion strains, locus YDR363W, strain ESC2, active compounds read low) was 0.998; the normalized growth (S. cerevisiae deletion strains, locus YER002W, strain NOP16, active compounds read low) is 1.02; the normalized growth (S. cerevisiae deletion strains, locus YGR229C, strain SMI1, active compounds read low) is 0.999; the normalized growth under setting [20] was 0.999. Also, the normalized growth (S. cerevisiae deletion strains, locus YNL128W, strain TEP1, active compounds read low) is 1.04; the normalized growth (S. cerevisiae deletion strains, locus YNL175C, strain NOP13, active compounds read low) was 1.02; the normalized growth (S. cerevisiae deletion strains, locus YNL197C, strain WHI3, active compounds read low) is 1.02; the normalized growth (S. cerevisiae deletion strains, locus YNL224C, strain SQS1, active compounds read low) is 1; the normalized growth (S. cerevisiae deletion strains, locus YOR083W, strain WHI5 (second series), active compounds read low) is 1.04; the normalized growth under setting [25] was 1.01.
On to `Cc1cccc(C)c1NC(=O)C(C)Oc1ccc(Cl)cc1Cl` (stereo unspecified), for which the normalized growth under setting [1] was 1.01; the normalized growth under setting [2] was 1; the normalized growth under setting [4] is 1.01; the normalized growth under setting [5] was 1.02; the normalized growth under setting [6] was 0.996; the normalized growth under setting [7] was 1. Besides, the normalized growth runs as follows: under setting [8], 0.989; under setting [9], 1.01; under setting [10], 1.01; under setting [11], 1; under setting [12], 0.998; (S. cerevisiae deletion strains, locus YKL190W, strain CNB1, active compounds read low) 0.999. Moreover, the normalized growth runs as follows: under setting [13], 0.961; under setting [14], 0.997; under setting [15], 1.02; under setting [16], 0.963; under setting [17], 1.09; under setting [18], 1.01. The normalized growth is 1 under setting [19]; 0.929 under setting [20]; 1.02 under setting [21]; 1.02 under setting [22]; 1 under setting [23]; 1.01 under setting [24]. Besides, the normalized growth is, setting by setting: under setting [28], 1.04; under setting [25], 1.04; under setting [26], 1.05; under setting [27], 1.01; (S. cerevisiae strains, strain wild type, active compounds read low) 0.995.
